Measured values: ChEMBL document CHEMBL1961873, “Compounds: GSK PKIS; Assays: Nanosyn kinase panel” (2012)

What was measured:
[1] = target: Serine/threonine-protein kinase pim-2 (Homo sapiens) (UniProt Q9P1W9); settings: at 1 µM;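 further: each value is a mean of the inhibition measurements against the kinase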
[2] = target: Serine/threonine-protein kinase pim-3 (Homo sapiens) (UniProt Q86V86); settings: at 0.1 µM
[3] = target: Serine/threonine-protein kinase pim-3 (Homo sapiens) (UniProt Q86V86); settings: at 1 µM
[4] = target: T1, MAP kinase-activated protein kinase 5 (Homo sapiens) (UniProt Q8IW41); settings: at 0.1 µM
T1 sequence (whole entry): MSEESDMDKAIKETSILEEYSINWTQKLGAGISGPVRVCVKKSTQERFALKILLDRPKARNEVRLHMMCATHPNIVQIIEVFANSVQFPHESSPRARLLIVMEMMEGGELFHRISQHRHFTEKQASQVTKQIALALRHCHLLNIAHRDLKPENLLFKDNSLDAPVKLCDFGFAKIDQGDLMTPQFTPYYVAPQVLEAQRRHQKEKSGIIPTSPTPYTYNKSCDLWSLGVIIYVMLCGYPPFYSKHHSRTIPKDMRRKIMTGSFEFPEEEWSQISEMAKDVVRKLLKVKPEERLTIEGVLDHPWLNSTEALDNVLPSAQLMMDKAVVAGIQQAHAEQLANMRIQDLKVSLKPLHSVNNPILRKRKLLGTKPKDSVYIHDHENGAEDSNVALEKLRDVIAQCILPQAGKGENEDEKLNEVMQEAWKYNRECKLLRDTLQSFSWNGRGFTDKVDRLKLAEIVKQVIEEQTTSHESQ

[5] = target: T1, MAP kinase-activated protein kinase 5 (Homo sapiens); settings: at 1 µM
[6] = target: Serine/threonine-protein kinase SIK1 (Homo sapiens) (UniProt P57059); settings: at 0.1 µM
[7] = target: Serine/threonine-protein kinase SIK1 (Homo sapiens) (UniProt P57059); settings: at 1 µM
[8] = target: Serine/threonine-protein kinase SIK2 (Homo sapiens) (UniProt Q9H0K1); settings: at 0.1 µM
[9] = target: Serine/threonine-protein kinase SIK2 (Homo sapiens) (UniProt Q9H0K1); settings: at 1 µM
[10] = target: T2, Serine/threonine-protein kinase TBK1 (Homo sapiens) (UniProt Q9UHD2); settings: at 0.1 µM;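 further: values are the mean TBK1 inhibition, taken from the GSK PKIS screening data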
T2 sequence (whole entry): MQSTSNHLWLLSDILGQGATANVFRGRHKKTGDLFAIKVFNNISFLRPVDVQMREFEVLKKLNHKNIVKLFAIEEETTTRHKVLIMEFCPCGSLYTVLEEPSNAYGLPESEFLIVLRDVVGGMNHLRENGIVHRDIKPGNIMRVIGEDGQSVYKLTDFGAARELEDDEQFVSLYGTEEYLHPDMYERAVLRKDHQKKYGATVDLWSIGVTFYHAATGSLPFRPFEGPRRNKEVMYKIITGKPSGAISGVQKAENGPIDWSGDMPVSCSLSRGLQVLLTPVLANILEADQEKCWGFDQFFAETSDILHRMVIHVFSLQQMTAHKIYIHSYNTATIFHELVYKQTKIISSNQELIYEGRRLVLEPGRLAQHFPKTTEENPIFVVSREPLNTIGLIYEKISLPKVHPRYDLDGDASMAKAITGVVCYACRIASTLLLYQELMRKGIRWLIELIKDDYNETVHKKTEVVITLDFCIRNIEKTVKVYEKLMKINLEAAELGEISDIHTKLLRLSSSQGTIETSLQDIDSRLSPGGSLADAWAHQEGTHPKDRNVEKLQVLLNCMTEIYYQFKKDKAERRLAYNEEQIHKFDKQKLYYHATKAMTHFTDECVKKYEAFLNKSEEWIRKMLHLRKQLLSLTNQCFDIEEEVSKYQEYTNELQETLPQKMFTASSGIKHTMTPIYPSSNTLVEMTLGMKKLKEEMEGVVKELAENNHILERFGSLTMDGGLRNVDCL

Serine/threonine-protein kinase SIK1 (Homo sapiens), sequence (P57059 whole entry): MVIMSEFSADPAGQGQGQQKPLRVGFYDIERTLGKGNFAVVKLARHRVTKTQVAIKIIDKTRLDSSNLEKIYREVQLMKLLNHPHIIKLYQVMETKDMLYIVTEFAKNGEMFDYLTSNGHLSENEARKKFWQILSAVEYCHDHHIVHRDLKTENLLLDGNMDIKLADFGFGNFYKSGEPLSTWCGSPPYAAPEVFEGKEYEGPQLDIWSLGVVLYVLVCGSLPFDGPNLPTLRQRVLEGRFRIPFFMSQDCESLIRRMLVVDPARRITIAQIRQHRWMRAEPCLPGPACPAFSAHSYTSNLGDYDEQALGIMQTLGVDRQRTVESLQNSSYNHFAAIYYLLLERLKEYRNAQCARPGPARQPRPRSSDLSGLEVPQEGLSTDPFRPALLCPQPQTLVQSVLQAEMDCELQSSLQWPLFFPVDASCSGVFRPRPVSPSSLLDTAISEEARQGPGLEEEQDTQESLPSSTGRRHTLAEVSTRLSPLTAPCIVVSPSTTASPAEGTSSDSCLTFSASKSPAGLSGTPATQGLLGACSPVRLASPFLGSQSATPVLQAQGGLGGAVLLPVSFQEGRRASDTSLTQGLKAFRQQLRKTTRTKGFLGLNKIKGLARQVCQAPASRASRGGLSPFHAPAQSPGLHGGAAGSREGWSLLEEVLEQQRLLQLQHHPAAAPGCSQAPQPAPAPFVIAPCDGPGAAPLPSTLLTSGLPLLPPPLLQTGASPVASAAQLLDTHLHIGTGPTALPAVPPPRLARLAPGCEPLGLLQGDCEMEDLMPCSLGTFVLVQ
Serine/threonine-protein kinase pim-2 (Homo sapiens), sequence (Q9P1W9 whole entry, looked up): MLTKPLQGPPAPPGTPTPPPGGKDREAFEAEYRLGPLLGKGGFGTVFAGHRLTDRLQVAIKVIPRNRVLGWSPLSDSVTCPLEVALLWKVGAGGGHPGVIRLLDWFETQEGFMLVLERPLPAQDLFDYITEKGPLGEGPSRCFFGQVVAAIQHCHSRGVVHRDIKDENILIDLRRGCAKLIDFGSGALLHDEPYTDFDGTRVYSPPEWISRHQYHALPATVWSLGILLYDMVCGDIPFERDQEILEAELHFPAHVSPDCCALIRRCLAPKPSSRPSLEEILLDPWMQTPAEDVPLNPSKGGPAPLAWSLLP
Serine/threonine-protein kinase SIK2 (Homo sapiens), sequence (Q9H0K1 whole entry, looked up): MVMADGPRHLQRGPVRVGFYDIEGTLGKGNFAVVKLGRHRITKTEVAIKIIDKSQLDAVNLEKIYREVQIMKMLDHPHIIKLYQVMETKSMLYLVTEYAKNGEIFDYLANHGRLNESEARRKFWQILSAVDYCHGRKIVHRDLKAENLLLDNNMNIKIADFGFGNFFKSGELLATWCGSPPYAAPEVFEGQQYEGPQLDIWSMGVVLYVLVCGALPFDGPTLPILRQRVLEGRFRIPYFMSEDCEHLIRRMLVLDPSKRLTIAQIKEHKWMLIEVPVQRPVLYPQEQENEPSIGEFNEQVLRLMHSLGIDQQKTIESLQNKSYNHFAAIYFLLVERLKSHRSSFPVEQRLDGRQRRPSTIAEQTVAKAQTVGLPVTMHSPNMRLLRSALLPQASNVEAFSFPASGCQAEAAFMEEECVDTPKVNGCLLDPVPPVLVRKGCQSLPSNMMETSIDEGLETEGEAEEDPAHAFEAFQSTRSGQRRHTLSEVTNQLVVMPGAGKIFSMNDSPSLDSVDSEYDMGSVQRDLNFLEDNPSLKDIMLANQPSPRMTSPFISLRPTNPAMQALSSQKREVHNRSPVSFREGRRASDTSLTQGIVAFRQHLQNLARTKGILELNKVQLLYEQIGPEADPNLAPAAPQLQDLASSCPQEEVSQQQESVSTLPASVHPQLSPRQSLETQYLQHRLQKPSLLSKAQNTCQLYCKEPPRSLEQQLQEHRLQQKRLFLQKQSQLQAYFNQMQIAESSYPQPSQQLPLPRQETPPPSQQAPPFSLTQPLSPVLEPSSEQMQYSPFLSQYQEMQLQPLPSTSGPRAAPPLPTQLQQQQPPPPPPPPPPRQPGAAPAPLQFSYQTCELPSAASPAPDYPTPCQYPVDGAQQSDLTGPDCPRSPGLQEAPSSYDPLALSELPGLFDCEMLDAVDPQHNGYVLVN

Structure (SMILES) | inhibition [1] | inhibition [2] | inhibition [3] | inhibition [4] | inhibition [5] | inhibition [6] | inhibition [7] | inhibition [8] | inhibition [9] | inhibition [10]
Nc1nc(-c2cccc(Cl)c2)c(-c2ccc3ncccc3n2)s1 | 0.44% | 1.25% | 4.87% | 2.21% | 4.45% | 3.24% | 9.29% | 4.96% | 14.6% | 3.03%
c1ccc(-c2nc3n(c2-c2ccc4c(c2)OCO4)CCC3)nc1 | 0.83% | 0.35% | 1.07% | 0.81% | 0.42% | 2.02% | 4.54% | 0.11% | 3.1% | 1%
COc1cc(N2CCN(C(C)C)CC2)ccc1Nc1nc(Nc2ccc(F)cc2C(N)=O)c2cc[nH]c2n1 | 1.98% | 1.69% | 19.9% | 1.95% | 16% | 7.46% | 14.3% | 3.18% | 8.56% | 3.02%
COc1ccc(-c2nn3ncccc3c2-c2ccnc(Nc3ccc4c(c3)OCCO4)n2)cc1 | 1.11% | 0.26% | 2.15% | 0.05% | -0.76% | 1.35% | 12.5% | -0.55% | 6.1% | -0.73%
COc1cc(/C=N/Nc2ncnc3[nH]ncc23)ccc1O | 4.24% | 2.9% | 21.5% | 1.2% | 2.2% | 2.8% | 26.7% | 8.34% | 33.1% | 4.18%
CC(=O)NCc1cccc(C#Cc2cncnc2Nc2ccc(OCc3cccc(F)c3)c(Cl)c2)c1 | 0.6% | -0.57% | -1.13% | 0% | 0.14% | 1.32% | 2.96% | -1.4% | 5.8% | -0.27%
CCn1c(-c2nonc2N)nc2c(C#CC(C)(C)O)nc(OC[C@H](N)c3ccccc3)cc21 | 3.44% | 0.83% | 4.27% | 0.68% | 1.6% | 3.53% | 7.29% | 1.31% | -1.51% | 3.75%
COC(=O)Nc1nc2ccc(Oc3ccc(NC(=O)Nc4cccc(Cl)c4)cc3)cc2[nH]1 | -1.04% | -0.85% | -1.87% | 0.18% | -0.5% | 1.1% | 4.14% | 0.4% | 1.86% | 1.34%
CN(C)CCOc1ccc(-c2nc(-c3ccncc3)c(-c3ccc4c(c3)CC/C4=N\O)[nH]2)cc1 | 0.05% | -0.36% | 2.58% | 1.42% | 1.59% | 2.53% | 3.64% | 6.15% | 2.63% | 1.69%
CNC(=O)c1cccc(C#Cc2cncnc2Nc2ccc(OCc3cccc(F)c3)c(Cl)c2)c1 | -1.75% | 0.69% | 2.29% | 0.27% | 1.49% | 2.11% | 3.26% | -1.57% | -1.75% | -0.71%
CCn1c(-c2nonc2N)nc2ccccc21 | 1.82% | -0.8% | 10.7% | 0.58% | -0.74% | 7.25% | 7.65% | 9.3% | 1.28% | 3.25%
N#Cc1c(NC(=O)CN2CCOCC2)sc2c1CCCC2 | 1.1% | 0.45% | 1.12% | 1.41% | 2.49% | 0.17% | 6.91% | 5.2% | 8.69% | 1.76%
CC(C)COC(=O)c1ccc2c(c1)/C(=C/Nc1ccc(S(N)(=O)=O)cc1)C(=O)N2 | 5.85% | 8.76% | 48.8% | -0.6% | 1.18% | 2.01% | 72.2% | 4.76% | 39.7% | 38.1%
CN1CCC(n2cnc(-c3ccc(F)cc3)c2-c2ccnc(N)n2)CC1 | 6.09% | 2.48% | 21.3% | 1% | 1.6% | 2.58% | 7.47% | 7.38% | 21.9% | -1.27%
O=C(Nc1n[nH]c2cc(-c3ccc(F)cc3)ccc12)C1CC1 | 1.49% | 0.08% | 0.99% | 1.06% | 5.12% | 4.89% | 6.8% | 5.76% | 7.9% | 2.6%
CCCN(CCS(C)(=O)=O)Cc1ccc(-c2ccc3ncnc(Nc4ccc(OCc5cccc(F)c5)c(Cl)c4)c3c2)o1 | 0.55% | 0.79% | 1.71% | 0.4% | 0.36% | 5.69% | 6.39% | 4.14% | 7.64% | 2.46%
COC(=O)Nc1nc2ccc(S(=O)(=O)c3ccc(NC(=O)Nc4cc(C(F)(F)F)ccc4F)cc3)cc2[nH]1 | 0.73% | -0.65% | -1.2% | 0.38% | -0.4% | 2.55% | 3.12% | 0.97% | 0.1% | 2.66%
Nc1nc(-c2ccc(F)cc2)c(-c2ccc3ncccc3n2)s1 | 0.96% | 0.41% | 2.02% | 1.52% | 2.44% | 11.6% | 7.23% | 8.76% | 11.6% | 3.41%
[O-][S+]1CCN(Cc2ccc(-c3ccc4ncnc(Nc5ccc(OCc6cccc(F)c6)c(Cl)c5)c4c3)o2)CC1 | 0.11% | 0.21% | 1.34% | 2% | 2.05% | 5.68% | 12.1% | 8.92% | 10.4% | 5.39%
